Among all 48,000 compounds or so, about 13,000 (27%) showed an effect of 50% or more. Some of the results follow.
Test system: Wolbachia pipientis
Test: Anti-Wolbachia Cell-Based Screen
Assay type: functional
Set-up: scale not given: in the data most compounds retested in dose-response had high values
Settings: 5 µM

Compound	Percent Effect
CCc1nc(CN(C)C2CCN(CCCOc3ccccc3)C2)no1 (stereo not drawn)	76.47%
Cn1ccnc1CN1C(=O)CO[C@H]2CN(Cc3ccc(F)c(F)c3)C[C@H]21	5.068%
Cc1cnn(CC2CCCN2Cc2nnc(C)o2)c1 (stereo not drawn)	108.8%
CN(C)S(=O)(=O)NCCn1nc(-c2ccccc2)n(C)c1=O	-0.1642%
O=C(CCSc1ccccc1F)NS(=O)(=O)c1ccc2c(c1)OCCO2	-3.97%
CCC[C@H]1CN(S(=O)(=O)c2ccccc2)C[C@@H]1N	-22.4%
O=C(CCc1ccccc1)N1CCCCC1C1OCCO1 (stereo not drawn)	-4.281%
CNS(=O)(=O)c1cccc(C(C)NCc2ccc(F)cc2F)c1 (stereo not drawn)	0.5272%
CC(C)Oc1ccccc1CNC(=O)N(C)C(C)CS(C)(=O)=O (stereo not drawn)	-10.62%
COCCN1CCC(C(=O)N(C)Cc2c[nH]c3ccc(C)cc23)C1 (stereo not drawn)	-13.06%
Cc1ccc(OCC(C)NS(C)(=O)=O)cc1 (stereo not drawn)	1.319%
O=C(CN1CCCC1Cn1cccn1)NC1CCN(C2CC2)CC1 (stereo not drawn)	-5.086%
O=C(NCc1nnc2n1C(C(=O)NC1CC1)CC2)c1ccc(Cl)cc1Cl (stereo not drawn)	110.4%
O=C(O)C(F)(F)F.O=C(O)C(F)(F)F.O=C1CC[C@]2(CC[C@@H](NC3CCOC3)CC2)N1Cc1ccncc1 (stereo partly drawn)	-47.26%
Cc1nc(C2CCCN2CCCS(=O)(=O)N(C)C)no1 (stereo not drawn)	-21.09%
Cc1cc2c(c(-c3cncc(C(=O)N4CCCC4)n3)c1)OC(CN)C2 (stereo not drawn)	3.308%
Cn1cc(CN2CCc3nc4sccc4c(=O)n3CC2)cn1	107.2%
Cc1noc(C)c1CN1CCN(C(=O)Cn2cncn2)CC1	-5.281%
O=C1CC(c2ccc(C(=O)O)cc2)c2ncn(-c3ccccc3)c2N1 (stereo not drawn)	13.74%
Cc1nc(O)cc(CN2C[C@H](NS(=O)(=O)N(C)C)[C@@H](C3CC3)C2)n1	-8.548%
O=C(NCCc1cccs1)[C@]12COC[C@H]1CN(Cc1ccncc1)C2.O=C(O)C(F)(F)F.O=C(O)C(F)(F)F	-23.54%
COc1ccc(OC)c(C2CCN(C3CCOCC3)C2)c1 (stereo not drawn)	1.409%
Cc1ccc(CNC(CN2CCN(C)CC2)c2ccccc2)cc1 (stereo not drawn)	3.62%
CN1CCN(Cc2cn3c(n2)CN(CC2CC2)CC3)CC1	0.4207%
CC(CO)NCc1csc2c1CCCC2 (stereo not drawn)	1.325%
CCOC(=O)c1sc(NC(=O)CN2C(=O)CCC2=O)c(C#N)c1C	132.7%

Compound	Percent Effect
CCCc1nc(CN2CCCC2Cn2cccn2)cs1 (stereo not drawn)	-10.42%
Cc1ccccc1C(N)c1ccncc1.Cl (stereo not drawn)	102.8%
Cc1ccsc1C(=O)N1CCc2ncc(CN(C)C)n2CC1.O=C(O)C(F)(F)F	-9.607%
CC(=O)N1CCC(Cc2nccnc2-c2ccnn2C)CC1	105.5%
Cc1cc(C)n(C2CCCN(C(=O)Cn3ccc(=O)n(C)c3=O)C2)n1 (stereo not drawn)	5.694%
CC(C)COC1CC2(CCN(Cc3nccn3C)CC2)C1.O=C(O)C(F)(F)F	-0.08907%
O=C(NC[C@H]1OC[C@@H](NCc2ccccc2)[C@@H]1O)Nc1ccc(F)cc1	-15.63%
Cc1cc(Br)c(O)c(-c2nc(N3CCOCC3)sc2C)c1	133.3%
CC(=O)N1N=C(c2ccccc2)OC1C(=O)NCCC1=CCCCC1 (stereo not drawn)	-1.689%
CNc1ccc(CC2CCCN(C(=O)c3cnccn3)C2)nn1 (stereo not drawn)	132.6%
CNC(=O)CS(=O)(=O)Cc1ccc(OC)c(F)c1	-52.3%
CCn1nc(C)cc1C(=O)N1C[C@@H]2C[C@@H](C)O[C@@H]2C1.O=C(O)C(F)(F)F	99.49%
Cc1nc(C2CCCN2C(=O)CN(C)Cc2ccccc2)no1 (stereo not drawn)	10.99%
CCn1cc(Cn2cc(-c3cccc(C(C)N(C)C)c3)nn2)cn1 (stereo not drawn)	-0.05647%
COCC(=O)N1CCC2(CCC2NC(=O)c2ccn(C)c2)CC1 (stereo not drawn)	-13.3%
Cc1noc(-c2ccc(N(C)Cc3ccncc3C)nc2)n1	-8.712%
O=C(c1ccoc1)N1CCOCC2(CCN(Cc3cccs3)C2)C1 (stereo not drawn)	98.93%
N#Cc1ccsc1NC(=O)CN1CCn2c(nnc2C2CC2)C1	118.5%
CNC(=O)C(C)(C)CNC(=O)Nc1ccncc1C	-8.722%
Cn1cc(-c2nc3c(cc2C(=O)O)CCN(C(=O)C2CC2)CC3)cn1.O=C(O)C(F)(F)F	-6.455%
CC(C)OC(=O)N1CCC(c2nnc(Cn3ccnc3)n2C)CC1	96.34%
O=C(O)C(F)(F)F.c1cnc(N2CCO[C@H]3CN(Cc4c[nH]cn4)C[C@H]32)cn1	2.338%
CCn1ncc2c1C(COC)N(C(=O)c1ccc3c(c1)OCO3)CC2.O=C(O)C(F)(F)F (stereo not drawn)	10.43%
COc1ccc(CNCC2CCN(CC(C)O)CC2)c2ccccc12 (stereo not drawn)	-9.036%
CCS(=O)(=O)N1C[C@H]2CN(Cc3cccc(F)c3)C(=O)[C@H]2C1	106.4%
Cc1cccc(CNC2(CCO)CCOCC2)c1C	-7.231%

Compound	Percent Effect
Cc1nccn1-c1ccc(=O)n(CCNC(=O)Cc2ccccc2)n1	251.7%
CCN1CCN(C(=O)c2cnn(-c3ccccc3Cl)c2)CC1	0.9462%
CCC(C(=O)NCc1nc(C)cc(C(F)(F)F)n1)n1cccn1 (stereo not drawn)	86.37%
Cn1cc(N2CC3(CCN(Cc4cccs4)CC3)OCC2=O)cn1.O=C(O)C(F)(F)F	13.04%
CN(C)c1ccc(-c2noc([C@@H]3CCCN3)n2)cn1	4.635%
CC(=O)NC1CCCN(C(=O)NCc2cc[nH]n2)C1 (stereo not drawn)	125.6%
CN(C)C(=O)c1cccc(NC(=O)N2CCCC(C(F)(F)F)C2)c1 (stereo not drawn)	13.97%
COCC(=O)N1Cc2cnc(Cc3ccc(OC)cc3)nc2C1	-9.911%
COc1cc(F)c(-n2cnc(CCNC(C)=O)c2)cc1F	-17.55%
Cc1cc(C(=O)NC2CCc3c(ccc(=O)n3CCN(C)C)C2)no1 (stereo not drawn)	93.45%
CCCn1nc2c(cc1=O)CN(CCCS(N)(=O)=O)CC2	-2.42%
O[C@@H]1C[C@H]2CN(CC3CCCCC3)[C@H](Cc3ccccc3)CN2C1	87.27%
COC(=O)NC1(C(=O)Nc2ccc(-c3ncc[nH]3)cc2)CCCC1	5.421%
Cn1ncc2c1CN(C(=O)Cc1ccccn1)CC2COCC1CC1.O=C(O)C(F)(F)F.O=C(O)C(F)(F)F (stereo not drawn)	-6.419%
Cc1occc1CN(C)Cc1nc2c(cnn2C)c(=O)[nH]1	0.5275%
C[C@@H](CO)Nc1cc(-c2cn[nH]c2)ncn1	112.5%
Cn1ccnc1NC[C@@H]1CCC[C@@H]2CN(CC3CC3)C[C@@H]21.O=C(O)C(F)(F)F	12.38%
Cc1cnn(CC2CCCCN2Cc2nc(-c3ccoc3)no2)c1 (stereo not drawn)	6.468%
COc1cc(C(=O)Nc2c(C)noc2C)ccc1C	5.924%
Cc1cc(N2CCC3(CCC(=O)N(CC4CC4)C3)CC2)ncn1	3.21%
O=C1CCNC(=O)N1CC(=O)N1CCC1c1ccc(F)cc1 (stereo not drawn)	13.18%
Cc1noc(C(C)N2CCC(c3nc4ccccc4[nH]3)CC2)n1 (stereo not drawn)	-1.749%
CCOc1ccccc1OCC(=O)NCc1ncc(C)c(OC)c1C	8.111%
O=C(NCCCC(=O)N1CCN(CC2CC2)c2ccccc21)C1CC1	-7.741%
Nc1nccc(N2CCNC(C(=O)NCc3ccccn3)C2)n1 (stereo not drawn)	-0.8592%
CCOCC(O)CN1CCN(C(=O)c2cc(F)cc(F)c2)CC1 (stereo not drawn)	99.72%

Compound	Percent Effect
O=C(Cc1cccc(F)c1)NCCNCc1cccnc1	96.05%
CN1C(Cn2cccn2)C[C@@H]2CN(C(=O)c3cccc(C#N)c3)CC[C@@H]21.O=C(O)C(F)(F)F.O=C(O)C(F)(F)F (stereo partly drawn)	118.1%
COc1c(C2CCCN2C(=O)c2ccco2)c(C)nn1C (stereo not drawn)	-0.9591%
COc1cccc(-c2nc(C)c(C(=O)N[C@@H](C)C(=O)O)s2)c1	-5.733%
O=C(NCC1SCCc2ccccc21)c1cscn1 (stereo not drawn)	1.343%
O=C1CCSCC(C(=O)N2CCN(C3CCCCC3)CC2)N1 (stereo not drawn)	2.707%
CC(C)OCCOCc1cccc(NC(=O)NCc2ccccn2)c1	14.04%
Cc1ccccc1-c1cncc(C2CCN(C)CC2)n1	-14.26%
CCCNc1ccc(C(=O)NCCc2cccc(Cl)c2)cn1	116.4%
N#Cc1ccccc1N1CCN(CCC(=O)N2CCOCC2)CC1	8.66%
CC(C)[C@H]1COC(=O)N1Cc1nncn1C(C)C	9.429%
CN(CCS(=O)(=O)c1cc(Cl)ccc1Cl)CC(=O)Nc1cccc(F)c1	-24.13%
NC(=O)C(CNC(=O)CCc1ccsc1)Cc1ccc(F)cc1 (stereo not drawn)	115.1%
CCCc1nc(NC2(COC)CCCC2)c2cnn(C)c2n1	85.47%
O=C(NCc1ccccc1)NCC1CCN(Cc2ccsc2)CC1	116.2%
CCOCc1cccc(S(=O)(=O)N2CCSCC2)c1	5.017%
CCOCC1CCN(C(=O)Nc2ccc3c(c2)CCCO3)C1 (stereo not drawn)	-8.757%
Cc1nc(CNC2CCCN(c3cccnn3)C2)no1 (stereo not drawn)	0.4362%
CC(C)CCOCCNC(=O)Nc1cc(C(F)(F)F)c[nH]c1=O	-4.49%
CC(C)COC(=O)N1CCN(C(=O)c2ccc3nccn3c2)CC1	-2.651%
COc1ccc(Cc2noc(-c3ccc(NC(C)CO)nc3)n2)cc1 (stereo not drawn)	5.885%
OCCCN1CCOC(c2ccc(F)cc2)C1 (stereo not drawn)	108.3%
Cn1ccnc1CN1CCO[C@H]2C(CNC(=O)c3ccco3)CC[C@@H]21.O=C(O)C(F)(F)F (stereo partly drawn)	-4.038%
COCC(Nc1ncnc2sc(C)c(C)c12)c1ccnn1C (stereo not drawn)	-1.475%
NC(=O)CC1CCN(c2ncnc3cccc(F)c23)CC1	0.8232%

— ChEMBL document CHEMBL3988442, “University of Dundee, Small-Polar-MMV Screening Library” (2021)
